# Reference: PubChem BioAssay (NCI)
# This is part of a sample that, as a whole, favours compounds with a hit. Of some 83,000 tested, about 20% had one in any assay.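 The endpoint reported here, percent growth, reads 100 for growth as untreated, 0 for no net growth and -100 for all cells dead.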 Active and inactive are the calls of the source. Rule for the calls: active = growth percent below 10; inactive = the rest.
# Test system: SK-MEL-28 melanoma
# Experiment: NCI-60 one-dose screen, 48 h (100 = growth as untreated, 0 = no growth, -100 = all killed)
# Conditions: 10 µM unless noted
row,Compound,growth
1,O=C(CSc1nccc(=O)[nH]1)Nc1ccc(-c2nc3ccccc3[nH]2)cc1,98.9% (inactive)
2,N[C@@H](Cc1cn(-c2ccnc3ccccc23)nn1)C(=O)O,97% (inactive)
3,CCOC(=O)c1c(Nc2ccccc2)nn2c(N)c(C#N)c(-c3ccc(F)cc3)nc12,100% (inactive)
4,O=C(N/N=C/c1ccc([N+](=O)[O-])o1)c1[nH]c2ccc(Br)cc2c1-c1ccccc1,55.9% (inactive)
5,CN(C)CCCNc1c2ccc(Cl)cc2nc2c1oc1ccc(Cl)cc12,72.5% (inactive)
6,Cc1c(NC(=O)CSc2nc3sc4c(c3c(=O)n2-c2ccc(Cl)cc2)CCCC4)c(=O)n(-c2ccccc2)n1C,89.2% (inactive)
7,CC(C)(C)Nc1nc2c(OCCc3ccccc3)cccn2c1-c1ccc(Cl)cc1,29.7% (inactive)
8,CN(C)CCCNc1c2ccc(Cl)cc2nc2c1oc1ccccc12,16.4% (inactive)
9,COc1ccccc1C(=O)CSc1nc(Nc2ccc(S(N)(=O)=O)cc2)c2ccccc2n1,96.8% (inactive)
10,COc1ccccc1/C=C/C=N/NC1=NC2C(S1)N(C)C(=O)N2C (stereo unspecified),56% (inactive)
11,COc1cccc(N2CCN(c3ncnc4c3[nH]c3ccc(F)cc34)C[C@@H]2C)c1,-26.8% (active)
12,O=C(CSc1nnc(-c2ccc3nc(-c4ccc(Cl)cc4)[nH]c3c2)o1)Nc1ccc(C(=O)/C=C/c2ccc(Cl)cc2)cc1,106% (inactive)
13,Cc1nc2cnc(N)c(C#Cc3cncc(C(=O)Nc4ccc(Cl)c(C(F)(F)F)c4)c3)c2nc1C,44.4% (inactive)
14,Cc1ccc(C(=O)Nc2cccc(C(F)(F)F)c2)cc1Nc1nc(-c2cnccn2)nc2c1cnn2C,15.6% (inactive)
15,CC(=O)Oc1ccccc1C(=O)Nc1cc(C(C)C)ccc1C,18% (inactive)
16,COc1ccc(/C=N/NC(=O)c2[nH]c3ccc(Br)cc3c2-c2ccccc2)s1,63.6% (inactive)
17,O=C(CN1C(=O)/C(=C/c2ccccc2)SC1=S)N1CCOCC1,96.5% (inactive)
18,COc1ccc(-c2nc3ccc(-c4nnc(SCC(=O)Nc5ccc(C(=O)/C=C/c6ccc(Cl)cc6)cc5)o4)cc3[nH]2)cc1OC,105% (inactive)
19,CN1C(=S)N(C)C2C1NN=C1SC(c3ccccc3)=CC(=O)N12 (stereo unspecified),102% (inactive)

row,Compound,growth
1,CN(C)c1ccc(/C=C2\Cc3c(F)ccc(Br)c3C2=O)cc1,97.4% (inactive)
2,CN(C)S(=O)(=O)c1oc(-c2ccccc2)nc1C#N,87.8% (inactive)
3,CC(C)(C)OC(=O)N1C(=O)c2c(c3c4ccccc4[nH]c3c3ccc4ccccc4c23)C1=O,63.2% (inactive)
4,Cc1[nH]nc2ncc(C#Cc3cncc(C(=O)Nc4ccc(CN5CCN(C)CC5)c(C(F)(F)F)c4)c3)cc12,-11.4% (active)
5,C#Cc1nc(C2=C(C)C(=N\O)/C(=N/O)C2)cs1,111% (inactive)
6,O=c1[nH]c2ccccc2cc1CSc1ccccc1Nc1nccc(-c2ccc(C(F)(F)F)cc2)n1,84.9% (inactive)
7,COC1CCN(Cc2ccc3c(NNC(=O)c4cnccn4)nc4cc(F)ccc4n23)C1 (stereo unspecified),29.2% (inactive)
8,O=C(CN1CCOCC1)NNc1ncnc2ccccc12,71.1% (inactive)
9,Cn1c(SCC(=O)Nc2ccc(-c3nc4ccc([N+](=O)[O-])cc4[nH]3)cc2)nc2ccccc2c1=O,79.4% (inactive)
10,O=C(CSc1nc2sc3c(c2c(=O)n1-c1ccc(Cl)cc1)CCCC3)N/N=C/c1ccc(F)cc1,108% (inactive)
11,O=c1/c(=C\c2ccc(-c3ccccc3)o2)sc2nc(-c3ccccc3)nn12,109% (inactive)
12,COC(=O)C1CCCN(S(=O)(=O)/N=C2\NC(=O)NC2=C(Cl)Cl)C1 (stereo unspecified),105% (inactive)
13,Clc1ccc2c(NCCCN3CCOCC3)c3oc4ccc(Cl)cc4c3nc2c1,80.4% (inactive)
14,N#Cc1nc(-c2ccccc2)oc1N1CC[C@@H](CO)C1,101% (inactive)
15,O=C(c1ccc(O)cc1)C1[C@H](c2ccc(Cl)cc2)[C@@H](c2ccccc2)NC12C(=O)Nc1ccc(Cl)cc12 (stereo partly specified),76.2% (inactive)
16,COc1cccc(OC)c1-c1nnn(C)c1C(=S)N1CCN(c2ccc([N+](=O)[O-])cc2Cl)CC1,98.3% (inactive)
17,CCCC(=O)NC(c1cccc(N(C)C)c1)c1cc(C)c2cccnc2c1O (stereo unspecified),77.1% (inactive)
18,CC(=O)Oc1ccccc1C(=O)Nc1ccc(C(=O)/C=C/c2ccncc2)cc1,55.8% (inactive)
19,C#Cc1nc(C2=C(C)C(OC(=O)CCC(=O)O)CC2)cs1 (stereo unspecified),115% (inactive)

# Test system: SK-MEL-2 melanoma
# Experiment: as above
# Conditions: 10 µM unless noted
row,Compound,growth
1,O=C(CSc1nccc(=O)[nH]1)Nc1ccc(-c2nc3ccccc3[nH]2)cc1,107% (inactive)
2,N[C@@H](Cc1cn(-c2ccnc3ccccc23)nn1)C(=O)O,124% (inactive)
3,CCOC(=O)c1c(Nc2ccccc2)nn2c(N)c(C#N)c(-c3ccc(F)cc3)nc12,100% (inactive)
4,O=C(N/N=C/c1ccc([N+](=O)[O-])o1)c1[nH]c2ccc(Br)cc2c1-c1ccccc1,-12.4% (active)
5,CN(C)CCCNc1c2ccc(Cl)cc2nc2c1oc1ccc(Cl)cc12,127% (inactive)
6,Cc1c(NC(=O)CSc2nc3sc4c(c3c(=O)n2-c2ccc(Cl)cc2)CCCC4)c(=O)n(-c2ccccc2)n1C,110% (inactive)
7,CC(C)(C)Nc1nc2c(OCCc3ccccc3)cccn2c1-c1ccc(Cl)cc1,-33.9% (active)
8,CN(C)CCCNc1c2ccc(Cl)cc2nc2c1oc1ccccc12,21.3% (inactive)
9,COc1ccccc1C(=O)CSc1nc(Nc2ccc(S(N)(=O)=O)cc2)c2ccccc2n1,98.1% (inactive)
10,COc1ccccc1/C=C/C=N/NC1=NC2C(S1)N(C)C(=O)N2C (stereo unspecified),23.9% (inactive)
11,COc1cccc(N2CCN(c3ncnc4c3[nH]c3ccc(F)cc34)C[C@@H]2C)c1,-94.9% (active)
12,O=C(CSc1nnc(-c2ccc3nc(-c4ccc(Cl)cc4)[nH]c3c2)o1)Nc1ccc(C(=O)/C=C/c2ccc(Cl)cc2)cc1,111% (inactive)
13,Cc1nc2cnc(N)c(C#Cc3cncc(C(=O)Nc4ccc(Cl)c(C(F)(F)F)c4)c3)c2nc1C,14.4% (inactive)
14,Cc1ccc(C(=O)Nc2cccc(C(F)(F)F)c2)cc1Nc1nc(-c2cnccn2)nc2c1cnn2C,-4.36% (active)
15,CC(=O)Oc1ccccc1C(=O)Nc1cc(C(C)C)ccc1C,-22.9% (active)
16,COc1ccc(/C=N/NC(=O)c2[nH]c3ccc(Br)cc3c2-c2ccccc2)s1,43.9% (inactive)
17,O=C(CN1C(=O)/C(=C/c2ccccc2)SC1=S)N1CCOCC1,125% (inactive)
18,COc1ccc(-c2nc3ccc(-c4nnc(SCC(=O)Nc5ccc(C(=O)/C=C/c6ccc(Cl)cc6)cc5)o4)cc3[nH]2)cc1OC,112% (inactive)
19,CN1C(=S)N(C)C2C1NN=C1SC(c3ccccc3)=CC(=O)N12 (stereo unspecified),95.2% (inactive)

row,Compound,growth
1,CN(C)c1ccc(/C=C2\Cc3c(F)ccc(Br)c3C2=O)cc1,108% (inactive)
2,CN(C)S(=O)(=O)c1oc(-c2ccccc2)nc1C#N,110% (inactive)
3,CC(C)(C)OC(=O)N1C(=O)c2c(c3c4ccccc4[nH]c3c3ccc4ccccc4c23)C1=O,42.7% (inactive)
4,Cc1[nH]nc2ncc(C#Cc3cncc(C(=O)Nc4ccc(CN5CCN(C)CC5)c(C(F)(F)F)c4)c3)cc12,-44.6% (active)
5,C#Cc1nc(C2=C(C)C(=N\O)/C(=N/O)C2)cs1,108% (inactive)
6,O=c1[nH]c2ccccc2cc1CSc1ccccc1Nc1nccc(-c2ccc(C(F)(F)F)cc2)n1,89.8% (inactive)
7,COC1CCN(Cc2ccc3c(NNC(=O)c4cnccn4)nc4cc(F)ccc4n23)C1 (stereo unspecified),74.7% (inactive)
8,O=C(CN1CCOCC1)NNc1ncnc2ccccc12,96.3% (inactive)
9,Cn1c(SCC(=O)Nc2ccc(-c3nc4ccc([N+](=O)[O-])cc4[nH]3)cc2)nc2ccccc2c1=O,90.7% (inactive)
10,O=C(CSc1nc2sc3c(c2c(=O)n1-c1ccc(Cl)cc1)CCCC3)N/N=C/c1ccc(F)cc1,136% (inactive)
11,O=c1/c(=C\c2ccc(-c3ccccc3)o2)sc2nc(-c3ccccc3)nn12,114% (inactive)
12,COC(=O)C1CCCN(S(=O)(=O)/N=C2\NC(=O)NC2=C(Cl)Cl)C1 (stereo unspecified),106% (inactive)
13,Clc1ccc2c(NCCCN3CCOCC3)c3oc4ccc(Cl)cc4c3nc2c1,122% (inactive)
14,N#Cc1nc(-c2ccccc2)oc1N1CC[C@@H](CO)C1,110% (inactive)
15,O=C(c1ccc(O)cc1)C1[C@H](c2ccc(Cl)cc2)[C@@H](c2ccccc2)NC12C(=O)Nc1ccc(Cl)cc12 (stereo partly specified),57% (inactive)
16,COc1cccc(OC)c1-c1nnn(C)c1C(=S)N1CCN(c2ccc([N+](=O)[O-])cc2Cl)CC1,110% (inactive)
17,CCCC(=O)NC(c1cccc(N(C)C)c1)c1cc(C)c2cccnc2c1O (stereo unspecified),89.9% (inactive)
18,CC(=O)Oc1ccccc1C(=O)Nc1ccc(C(=O)/C=C/c2ccncc2)cc1,108% (inactive)
19,C#Cc1nc(C2=C(C)C(OC(=O)CCC(=O)O)CC2)cs1 (stereo unspecified),114% (inactive)
